The source of these data is PubChem BioAssay (NCI).

Experiment in all cases: NCI-60 one-dose screen, 48 h (100 = growth as untreated, 0 = no growth, -100 = all killed)
Holding throughout (conditions): 10 µM unless noted

For test [1], the system named is SR leukemia.
In test [2] the test system is RPMI-8226 leukemia.
The subject of test [3] is OVCAR-8 ovarian.
The subject of test [4] is OVCAR-5 ovarian.
The test system of test [5] is OVCAR-4 ovarian.
Test [6] has as its system SK-OV-3 ovarian.
Test [7] has as its system IGROV1 ovarian.
The subject of test [8] is OVCAR-3 ovarian.
Test [9] concerns HS 578T breast.
In test [10] the test system is NCI/ADR-RES ovarian.

About 83,000 compounds went through this panel and 20% of them were active in at least one assay; those are over-represented in the sample as a whole.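 Single-concentration screen, 48 h exposure, 96-well plates. Endpoint: percent growth. Below 10 = active.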 Values without a mark were called inactive. Calls of active or inactive are those of the source.

Turning to `N#Cc1cc(-c2nc3ccccc3s2)c(=O)n(NS(=O)(=O)c2ccc(Cl)cc2)c1N`, the growth in test [1] was 110%; in [2] it was 100%; in [3], 110%; in test [4] it was 102%; in [5] it was 103%; in test [6], 83.7%. Besides, the growth in test [7] was 95.5%; in [8], 107%; in test [9], 99.7%; in test [10], 104%.

Turning to `CCC(=O)c1ccc(O)c(OC)c1`, the growth in test [1] is 108%; in test [2] it was 93.7%; in [3], 99.4%; in test [4], 107%; in test [5], 107%; in [6], 122%. The growth is 102% in test [7], 110% in [8], 95.7% in [9] and 104% in test [10].

As for `CN(C)CCCn1c2c(c3ccc(-c4ccn[nH]4)cc3c1=O)C(=O)c1ccccc1-2`, the growth in [1] is -1.12% (active); in test [2], -0.979% (active); in test [3], 23.7%; in [4], 59.2%; in test [5] it was 77.9%; in [6], 23.5%. For the same compound, the growth was 41.2% in [7], 66.9% in test [8], 68.6% in test [9] and 50.3% in test [10].

For the compound `CCOc1cc(CNc2ccc(N3CCOCC3)c(C(=O)O)c2)ccc1OC`, the growth in test [1] is 94.2%; in [2], 100%; in test [3] it was 95.2%; in [4] it was 102%; in test [5] it was 102%; in test [6] it was 120%. The growth in [7] was 103%; in test [8] it was 105%; in [9], 95.6%; in test [10] it was 102%.

Consider `O=c1[nH]nc(-c2ccc(Br)cc2)cc1Cc1ccc(O)cc1`, for which the growth in test [1] is -29.1% (active); in [2], 53.8%; in test [3], 92.7%; in [4] it was 106%; in [5] it was 97.6%; in test [6] it was 92.9%. Besides, the growth in test [7] is 82.4%; in test [8] it was 92.4%; in [9] it was 64.1%; in [10], 71%.

In the case of `COc1c(Cl)cc(Cl)c2ccc(C=C3C(=O)N(C)C(=O)N(C)C3=O)nc12`, the growth in test [1] was 93.2%; in [2], 102%; in [3], 111%; in [4], 111%; in test [5], 104%; in test [6], 101%. Besides, the growth in test [7] was 114%; in test [8], 104%; in test [9] it was 104%; in test [10], 106%.

Turning to `Cc1nc2sc(C(=O)Nc3cccc(Br)c3)c(N)c2cc1C(=O)c1ccc(C(F)(F)F)cc1`, the growth in test [1] is 47%; in [2], 88.6%; in [3], 72.7%; in [4] it was 82.3%; in test [5], 6.24% (active); in test [6], 91.7%. For the same compound, the growth is 73.8% in test [7], 83.2% in [8], 40.7% in test [9] and 80.7% in test [10].

On to `O=C(Nc1sc2c(c1C(=O)O)CCCC2)c1cccc(C(F)(F)F)c1`, for which the growth in test [1] is 115%; in test [2] it was 80.9%; in test [3] it was 94.6%; in test [4], 98.5%; in test [5], 86.2%; in test [6], 83.8%. Moreover, the growth in test [7] is 96.3%; in test [8], 94.3%; in [9], 98.2%; in test [10], 93.3%.

On to `Cc1ccc(C2CC(c3cccc(Nc4ccncc4)c3)=NN2c2ccccc2)cc1` (stereo not given), for which the growth was -13.3% (active) in test [1]; -48.7% (active) in test [2]; -50.7% (active) in test [3]; -93.4% (active) in [4]; -86.5% (active) in test [5]; -31.4% (active) in [6]. For the same compound, the growth in test [7] was -92.7% (active); in test [8], -89.2% (active); in test [9] it was -57.5% (active); in [10], -72.8% (active).

As to `C=C1C(=O)O[C@H]2[C@H]1CC/C(COC(=O)CCCc1c[nH]c3ccccc13)=C\CC[C@@]1(C)O[C@@H]21`, the growth in test [1] is 1.59% (active); in [2], -17.6% (active); in test [3], 66.3%; in test [4] it was 94.7%; in [5] it was 65.8%; in test [6] it was 98.2%. The growth in [7] was 45.8%; in [8] it was 28.3%; in test [9] it was 74%; in test [10], 72.2%.

`NNC(=O)/C(=C\c1ccc([N+](=O)[O-])cc1)CC(=O)c1ccc(Cl)c(Cl)c1`: the growth in test [1] was 86.7%; in test [2] it was 91.7%; in [3], 90.9%; in test [4], 87.8%; in test [5], 80%; in test [6], 99.9%. Moreover, the growth in [7] is 70%; in [8] it was 97.2%; in [9], 88.4%; in [10] it was 84.9%.

As to `Cn1c(COC(=O)NCCn2ccnc2)nc2c(N3CCOCC3)nc(-c3ccccc3)nc21`, the growth in test [1] is 1.63% (active); in [2] it was -29.4% (active); in test [3] it was -12.9% (active); in test [4] it was -91% (active); in test [5] it was -87.8% (active); in test [6], 50.2%. In addition, the growth in [7] was -96% (active); in [8], -89.7% (active); in test [9] it was -33% (active); in [10], -1.95% (active).
